# According to PubChem BioAssay (NCI):
# The panel holds about 79,000 compounds, 15% with a hit somewhere; the sample as a whole holds those more often. A number with no mark means an inactive call. Activity calls are given as the source filed them. Rule as the data show it: active = growth inhibition above about 70%; inactive = the rest.
# How the values were obtained:
# [1] = NCI Yeast Anticancer Drug Screen. Data for the rad52 strain (AID 147);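 also: 0% = growth of vehicle-treated control cultures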; conditions: S. cerevisiae rad52 mutant growth inhibition, hits give high values
# Method in brief: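 Growth of repair-deficient yeast cells was compared between compound-treated and vehicle-treated cultures to give percent inhibition.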
# [2] = NCI Yeast Anticancer Drug Screen. Data for the wt1 strain (AID 149);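 also: 0% = growth of vehicle-treated wt1 cultures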; conditions: S. cerevisiae wt1 strain (SPY 50644) growth inhibition, hits give high values
# Method in brief: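 Growth inhibition read against vehicle controls after compound exposure of the wt1 yeast strain.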
# [3] = NCI Yeast Anticancer Drug Screen. Data for the rad50EPP+ strain (AID 151);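 also: 0% = growth of vehicle-treated control cultures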; conditions: S. cerevisiae rad50 mutant strain, hits give high values
# Method in brief: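 Measured: growth inhibition of rad50EPP+ yeast. Reference: vehicle-treated controls. Screen uses strains with defined genetic alterations in DNA damage repair or cell cycle control.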
# [4] = NCI Yeast Anticancer Drug Screen. Data for the mgt1 strain (AID 153); conditions: S. cerevisiae mgt1 mutant growth inhibition, hits give high values
# Method in brief: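 Compounds were applied to mgt1 mutant yeast, and growth was then compared against vehicle-treated control cultures to give percent inhibition.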
# [5] = NCI Yeast Anticancer Drug Screen. Data for the rad50 strain (AID 155);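 also: 0% = growth of vehicle-only cultures of the same strain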; conditions: S. cerevisiae rad50 strain growth inhibition, hits give high values
# Method in brief: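 Readout: growth inhibition relative to vehicle-treated cultures. Compound exposure was carried out in a genetically defined yeast strain deficient in DNA damage repair.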
# [6] = NCI Yeast Anticancer Drug Screen. Data for the mec2-1 strain (AID 157); conditions: S. cerevisiae mec2-1 strain, hits give high values
# Method in brief: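 Compounds were applied to mec2-1 yeast cells. Their growth was then compared with that of vehicle-treated cultures to give growth inhibition.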
# [7] = NCI Yeast Anticancer Drug Screen. Data for the rad14 strain (AID 159);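 also: 0% = growth of vehicle-treated control cultures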; conditions: S. cerevisiae rad14 strain growth inhibition, hits give high values
# Method in brief: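 Growth inhibition vs vehicle controls; genetically altered yeast strain (DNA damage repair defect) treated with test compounds.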
# [8] = NCI Yeast Anticancer Drug Screen. Data for the sgs1 mgt1 strain (AID 161);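 also: 0% = growth of cultures given vehicle only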; conditions: S. cerevisiae sgs1 mgt1 strain, hits give high values
# Method in brief: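 Percent growth inhibition was derived by comparing compound-exposed mutant yeast with vehicle-exposed cultures. The strain carries alterations in DNA damage repair.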
# [9] = NCI Yeast Anticancer Drug Screen. Data for the CLN2oe strain (AID 163);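 also: 0% = growth of vehicle-only control cultures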; conditions: S. cerevisiae CLN2oe strain, hits give high values
# Method in brief: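 Cells of an engineered yeast line with disturbed cell-cycle regulation are treated with compound. Inhibition of growth is then calculated relative to the vehicle-treated reference.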
# [10] = NCI Yeast Anticancer Drug Screen. Data for the cln2 rad14 strain (AID 165);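 also: 0% = growth equal to vehicle treated cultures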; conditions: S. cerevisiae cln2 rad14 strain, hits give high values
# Method in brief: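 Strain: cln2 rad14 yeast, altered in cell cycle control and DNA damage repair. Read-out: growth inhibition vs vehicle.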
# [11] = NCI Yeast Anticancer Drug Screen. Data for the bub3 strain (AID 167); conditions: S. cerevisiae bub3 mutant strain, hits give high values
# Method in brief: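 Readout: yeast growth inhibition, expressed relative to vehicle-only wells. The test organism is a mutant strain from a panel with lesions in DNA repair or checkpoint genes.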
# [12] = NCI Yeast Anticancer Drug Screen. Data for the sgs1 strain (AID 173);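 also: 0% = growth of vehicle-only control cultures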; conditions: S. cerevisiae sgs1 mutant, hits give high values
# Method in brief: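 Strain with an altered DNA repair or cell cycle pathway exposed to compound. Growth then measured. Value = inhibition versus vehicle control.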
# [13] = NCI Yeast Anticancer Drug Screen. Data for the mlh1 rad18 strain (AID 175); conditions: S. cerevisiae mlh1 rad18 strain growth inhibition, hits give high values
# Method in brief: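 A repair-deficient yeast strain is exposed to test compound, and growth is scored relative to vehicle-treated controls.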
# [14] = NCI Yeast Anticancer Drug Screen. Data for the rad18 strain (AID 177); conditions: S. cerevisiae rad18 mutant growth inhibition, hits give high values
# Method in brief: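 DNA-repair-defective yeast; compound treatment; growth inhibition scored against vehicle.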
# [15] = NCI Yeast Anticancer Drug Screen. Data for the wt2 strain (AID 169);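 also: 0% = growth of vehicle-treated yeast cultures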; conditions: S. cerevisiae wt2 strain growth inhibition, hits give high values
# Method in brief: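 Growth of compound-treated yeast is measured and expressed as inhibition relative to vehicle-only controls.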
# [16] = NCI Yeast Anticancer Drug Screen. Data for the mlh1 strain (AID 171);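 also: 0% = growth of vehicle-treated control cultures of the same strain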; conditions: S. cerevisiae mlh1 strain growth inhibition, hits give high values
# Method in brief: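 Test agents were incubated with yeast bearing a defined DNA damage repair or cell cycle control alteration; values are growth inhibition normalised to vehicle-treated cultures.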
# [17] = at 5.0 µM (retest, dose inferred, filed as 0.5)
# [18] = at 50.0 µM (retest, dose inferred, filed as 5.0)
smiles,measurement,setting,value
Brc1ccccc1-c1ncc(-c2ccccc2)o1,growth inhibition,[1]; at 1.2 µM,-7%
same,growth inhibition,[1]; at 3.7 µM,-3%
same,growth inhibition,[1]; at 11.0 µM,19%
same,growth inhibition,[1]; at 33.0 µM,42%
same,growth inhibition,[1]; at 100.0 µM,55%
same,growth inhibition,[2]; at 1.2 µM,-12%
same,growth inhibition,[2]; at 3.7 µM,-26%
same,growth inhibition,[2]; at 11.0 µM,-12%
same,growth inhibition,[2]; at 33.0 µM,21%
same,growth inhibition,[2]; at 100.0 µM,44%
same,growth inhibition,[3]; at 1.2 µM,-14%
same,growth inhibition,[3]; at 3.7 µM,10%
same,growth inhibition,[3]; at 11.0 µM,-1%
same,growth inhibition,[3]; at 33.0 µM,38%
same,growth inhibition,[3]; at 100.0 µM,62%
same,growth inhibition,[4]; at 1.2 µM,15%
same,growth inhibition,[4]; at 3.7 µM,27%
same,growth inhibition,[4]; at 11.0 µM,33%
same,growth inhibition,[4]; at 33.0 µM,73% (active)
same,growth inhibition,[4]; at 100.0 µM,78% (active)
same,growth inhibition,[5]; at 1.2 µM,-1%
same,growth inhibition,[5]; at 3.7 µM,-2%
same,growth inhibition,[5]; [17],42%
same,growth inhibition,[5]; at 11.0 µM,24%
same,growth inhibition,[5]; at 33.0 µM,66%
same,growth inhibition,[5]; [18],81% (active)
same,growth inhibition,[5]; at 50.0 µM,72.2% (active)
same,growth inhibition,[5]; at 100.0 µM,70% (active)
same,growth inhibition,[6]; at 1.2 µM,7%
same,growth inhibition,[6]; at 3.7 µM,-23%
same,growth inhibition,[6]; [17],42%
same,growth inhibition,[6]; at 11.0 µM,-10%
same,growth inhibition,[6]; at 33.0 µM,40%
same,growth inhibition,[6]; [18],98% (active)
same,growth inhibition,[6]; at 50.0 µM,47.1%
same,growth inhibition,[6]; at 100.0 µM,76% (active)
same,growth inhibition,[7]; at 1.2 µM,-43%
same,growth inhibition,[7]; at 3.7 µM,-36%
same,growth inhibition,[7]; at 11.0 µM,-16%
same,growth inhibition,[7]; at 33.0 µM,55%
same,growth inhibition,[7]; at 100.0 µM,80% (active)
same,growth inhibition,[8]; [17],-18%
same,growth inhibition,[8]; [18],61%
same,growth inhibition,[8]; at 50.0 µM,71.4% (active)
same,growth inhibition,[9]; at 1.2 µM,0%
same,growth inhibition,[9]; at 3.7 µM,-8%
same,growth inhibition,[9]; at 11.0 µM,3%
same,growth inhibition,[9]; at 33.0 µM,6%
same,growth inhibition,[9]; at 100.0 µM,5%
same,growth inhibition,[10]; [17],33%
same,growth inhibition,[10]; [18],68%
same,growth inhibition,[10]; at 50.0 µM,37.9%
same,growth inhibition,[11]; at 1.2 µM,15%
same,growth inhibition,[11]; at 3.7 µM,6%
same,growth inhibition,[11]; [17],40%
same,growth inhibition,[11]; at 11.0 µM,52%
same,growth inhibition,[11]; at 33.0 µM,74% (active)
same,growth inhibition,[11]; [18],82% (active)
same,growth inhibition,[11]; at 50.0 µM,71.2% (active)
same,growth inhibition,[11]; at 100.0 µM,76% (active)
same,growth inhibition,[12]; at 1.2 µM,-1%
same,growth inhibition,[12]; at 3.7 µM,-17%
same,growth inhibition,[12]; at 11.0 µM,7%
same,growth inhibition,[12]; at 33.0 µM,50%
same,growth inhibition,[12]; at 100.0 µM,60%
same,growth inhibition,[13]; [17],37%
same,growth inhibition,[13]; [18],82% (active)
same,growth inhibition,[13]; at 50.0 µM,56.9%
same,growth inhibition,[14]; at 1.2 µM,-7%
same,growth inhibition,[14]; at 3.7 µM,0%
same,growth inhibition,[14]; at 11.0 µM,51%
same,growth inhibition,[14]; at 33.0 µM,75% (active)
same,growth inhibition,[14]; at 100.0 µM,78% (active)
Cc1nc(-c2cc3cc([N+](=O)[O-])ccc3oc2=O)cs1,growth inhibition,[1]; at 1.2 µM,13%
same,growth inhibition,[1]; at 3.7 µM,39%
same,growth inhibition,[1]; at 11.0 µM,47%
same,growth inhibition,[1]; at 33.0 µM,65%
same,growth inhibition,[1]; at 100.0 µM,97% (active)
same,growth inhibition,[2]; at 1.2 µM,-5%
same,growth inhibition,[2]; at 3.7 µM,5%
same,growth inhibition,[2]; at 11.0 µM,11%
same,growth inhibition,[2]; at 33.0 µM,25%
same,growth inhibition,[2]; at 100.0 µM,92% (active)
same,growth inhibition,[3]; at 1.2 µM,-7%
same,growth inhibition,[3]; at 3.7 µM,26%
same,growth inhibition,[3]; at 11.0 µM,57%
same,growth inhibition,[3]; at 33.0 µM,81% (active)
same,growth inhibition,[3]; at 100.0 µM,99% (active)
same,growth inhibition,[4]; at 1.2 µM,-1%
same,growth inhibition,[4]; at 3.7 µM,6%
same,growth inhibition,[4]; at 11.0 µM,5%
same,growth inhibition,[4]; at 33.0 µM,25%
same,growth inhibition,[4]; at 100.0 µM,89% (active)
same,growth inhibition,[5]; at 1.2 µM,20%
same,growth inhibition,[5]; at 3.7 µM,17%
same,growth inhibition,[5]; [17],17%
same,growth inhibition,[5]; at 11.0 µM,23%
same,growth inhibition,[5]; at 33.0 µM,42%
same,growth inhibition,[5]; [18],84% (active)
same,growth inhibition,[5]; at 50.0 µM,89.9% (active)
same,growth inhibition,[5]; at 100.0 µM,94% (active)
same,growth inhibition,[6]; at 1.2 µM,-15%
same,growth inhibition,[6]; at 3.7 µM,-3%
same,growth inhibition,[6]; [17],18%
same,growth inhibition,[6]; at 11.0 µM,3%
same,growth inhibition,[6]; at 33.0 µM,16%
same,growth inhibition,[6]; [18],100% (active)
same,growth inhibition,[6]; at 50.0 µM,94.2% (active)
same,growth inhibition,[6]; at 100.0 µM,94% (active)
same,growth inhibition,[7]; at 1.2 µM,-1%
same,growth inhibition,[7]; at 3.7 µM,6%
same,growth inhibition,[7]; at 11.0 µM,13%
same,growth inhibition,[7]; at 33.0 µM,25%
same,growth inhibition,[7]; at 100.0 µM,96% (active)
same,growth inhibition,[9]; at 1.2 µM,-22%
same,growth inhibition,[9]; at 3.7 µM,3%
same,growth inhibition,[9]; at 11.0 µM,8%
same,growth inhibition,[9]; at 33.0 µM,20%
same,growth inhibition,[9]; at 100.0 µM,81% (active)
same,growth inhibition,[10]; [17],2%
same,growth inhibition,[10]; [18],13%
same,growth inhibition,[10]; at 50.0 µM,59.4%
same,growth inhibition,[11]; at 1.2 µM,-15%
same,growth inhibition,[11]; at 3.7 µM,-2%
same,growth inhibition,[11]; [17],-15%
same,growth inhibition,[11]; at 11.0 µM,-1%
same,growth inhibition,[11]; at 33.0 µM,3%
same,growth inhibition,[11]; [18],60%
same,growth inhibition,[11]; at 50.0 µM,89.4% (active)
same,growth inhibition,[11]; at 100.0 µM,92% (active)
same,growth inhibition,[15]; at 1.2 µM,-42%
same,growth inhibition,[15]; at 3.7 µM,-24%
same,growth inhibition,[15]; at 11.0 µM,-11%
same,growth inhibition,[15]; at 33.0 µM,28%
same,growth inhibition,[15]; at 100.0 µM,99% (active)
same,growth inhibition,[16]; at 1.2 µM,-2%
same,growth inhibition,[16]; at 3.7 µM,-12%
same,growth inhibition,[16]; at 11.0 µM,10%
same,growth inhibition,[16]; at 33.0 µM,34%
same,growth inhibition,[16]; at 100.0 µM,98% (active)
same,growth inhibition,[12]; at 1.2 µM,5%
same,growth inhibition,[12]; at 3.7 µM,31%
same,growth inhibition,[12]; at 11.0 µM,42%
same,growth inhibition,[12]; at 33.0 µM,62%
same,growth inhibition,[12]; at 100.0 µM,99% (active)
same,growth inhibition,[13]; [17],16%
same,growth inhibition,[13]; [18],91% (active)
same,growth inhibition,[13]; at 50.0 µM,14.9%
same,growth inhibition,[14]; at 1.2 µM,1%
same,growth inhibition,[14]; at 3.7 µM,2%
same,growth inhibition,[14]; at 11.0 µM,7%
same,growth inhibition,[14]; at 33.0 µM,34%
same,growth inhibition,[14]; at 100.0 µM,94% (active)
